Screens: PubChem, several laboratories
Peg3 promoter: inhibitors of Peg3 promoter; HeLa PEG-Prom luciferase reporter, luminescence, overnight; inhibition, % at 20 µM; 360,000 tested, 1.7% active; AID 588405;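 active = inhibition of at least 50% at 20 µM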
LMP1 NFkB inh: inhibitors of Epstein-Barr LMP1-induced NF-kappaB reporter; inhibition, % at 12.5 µM; LMP1-induced NF-kappaB luciferase reporter cells, luminescence; 350,000 tested, 0.69% active; in the data active = inhibition above about 41%
HIF-2a inh: blocks HIF-2a reporter activity; 786-0 RCC cells HIF-2a reporter, luciferase luminescence, overnight; inhibition, % at 18.8 µM; 360,000 tested, 0.72% active;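 active = inhibition of the luminescence signal of 40% or more relative to plate controls, in a single-dose primary screen at 18.75 µM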
TROY NFkB inh: blocks TROY-dependent signaling in reporter cells; Q293 LMP1-TROYcd NF-kB luciferase reporter, 4 h; inhibition, % at 10 µM; 360,000 tested, 0.98% active;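 active = compounds whose plate-normalised and pattern-corrected inhibition of the luciferase reporter signal at the single screening dose is 50% or more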
TRPM1 prom inh: MITF TRPM1 promoter inhibition in SK-MEL-5 cells; SK-MEL-5 TRPM1 promoter luciferase, 24 h; 330,000 tested, 0.83% active; inhibition, % at 12.5 µM; AID 488899;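 active = mean inhibition across replicates of 60% or more, whatever share of single replicates reaches that level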
TWEAK Fn14 block: blocks TWEAK-Fn14 interaction in a reporter cell assay | inhibition, % at 10 µM | TWEAK-stimulated Fn14 reporter cells, luciferase luminescence, 8 h | 360,000 tested, 2% active | AID 1159606; in the data active = inhibition above about 50%
Large screens that a line does not name were inactive. Only some compounds are listed: those with a hit (about 4% of all), similar ones and a draw of the others.

COc1ccc(/C=C2\SC(=S)N(CCC(=O)NC3C=CS(=O)(=O)C3)C2=O)cc1 (stereo not given)	HIF-2a inh 75
CC1CC(O)C(C)CN1 (stereo not given)	none
O=C(Nc1ccc(Cl)cc1Cl)NC1CCN(S(=O)(=O)c2ccc(F)cc2)CC1	TROY NFkB inh 52
C[C@@]12C(=O)N(c3cccc(F)c3)C(=O)N1[C@@H]1c3ccccc3OC[C@@H]1[C@H]2c1ccccc1	none
O=C(NOCc1ccccc1)c1ccc(Cl)cc1	TWEAK Fn14 block 66
C=CCOc1ccc(C[C@H](N)C(=O)NC[C@H]2O[C@@H](n3cnc4c(N)ncnc43)[C@H](O)[C@@H]2O)cc1	none
CCCOc1ccc(-c2c(=O)n(O)c3ccccc3[n+]2[O-])cc1	none
CCOC(=O)C1=C(C)N=c2s/c(=C/c3ccc(OCC(=O)O)cc3)c(=O)n2C1c1cc(OC)c(OC)c(OC)c1 (stereo not given)	none
CCc1ccc(NCc2nc3ccccc3c(=O)[nH]2)cc1	TROY NFkB inh 67
O=C(CN1CCN(S(=O)(=O)c2ccccc2)CC1)N1CCc2ccccc21	none
CCCCCC(=O)N/N=C/c1ccc([N+](=O)[O-])o1	none
CCCN(CCC)CCNC(=O)c1cc2c(-c3ccc(Cl)cc3)nn(C)c2s1	Peg3 promoter 76.3
CCN1/C(=C/c2ccc3ccccc3[n+]2CCCS(=O)(=O)[O-])C=Cc2cc(C)ccc21	none
Cc1ccc(C(=O)Nn2c(N)c(S(=O)(=O)c3ccc(C)cc3)c3nc4ccccc4nc32)cc1	none
COc1ccc(OC)c(S(=O)(=O)NCCC2=CCCCC2)c1	none
Cc1noc(NS(=O)(=O)c2ccc(NC(=O)CSc3nc4ccccc4s3)cc2)c1C	none
Nc1nc(Cl)cc(NCCc2ccc(O)cc2)n1	none
COc1ccc(CNc2nn3c(-c4cccc(C(=O)N(C)C)c4)cnc3s2)cc1	Peg3 promoter 56.1, TROY NFkB inh 50.1, TWEAK Fn14 block 81.1 (no result: LMP1 NFkB inh, TRPM1 prom inh)
Cn1c(=O)c(/C=C/c2ccccc2)nc2ccccc21	none
CN1CCC(N(C)S(=O)(=O)c2ccc(NC(=O)c3ccc(S(=O)(=O)N(C)C)cc3)cc2)CC1	none
CCC(=O)OC1c2ccccc2C(=O)N1Cc1ccccc1 (stereo not given)	LMP1 NFkB inh 87.1
c1cncc(-c2ccc3ncnc(NCc4cccs4)c3c2)c1	none
COC(=O)c1cccc(NC(=O)Nc2ccc(Cl)c(Cl)c2)c1	TWEAK Fn14 block 60.4
Fc1ccccc1/C=C/c1ccc2ccccc2n1	TROY NFkB inh 59, TWEAK Fn14 block 89
COC(=O)c1ccc(OC)c(Cn2c(=O)n(C)c(=O)c3ccccc32)c1	none
C/C(=N\Nc1nc2c(s1)CCCC2)c1ccc(Cl)cc1	TWEAK Fn14 block 55
NNc1nc2c(F)cccc2s1	TROY NFkB inh 68.5, TWEAK Fn14 block 62.1
N#Cc1c2ccc([N+](=O)[O-])cc2[n+]([O-])n1-c1ccccc1	Peg3 promoter 100, LMP1 NFkB inh 50, TRPM1 prom inh 90
COCc1cc(C)nc2sc(C(=O)Nc3nccs3)c(N)c12	none (no result: TRPM1 prom inh)
CCCNC(=O)C1(C)CCCN(CCC(=O)c2ccccc2)C1 (stereo not given)	none (no result: LMP1 NFkB inh, TRPM1 prom inh)
O=C(NNC(=S)Nc1ccc(F)cc1)C1[C@H]2CCCC[C@@H]12 (stereo not given in full)	none (no result: LMP1 NFkB inh, TRPM1 prom inh)
Cc1noc(C)c1-c1ccc2ncnc(NCC3CCCCN3C)c2c1 (stereo not given)	none
O=C(c1cc(-c2ccccc2Cl)on1)N1CCCC1	TWEAK Fn14 block 70.2
Cc1csc(SCC(=O)N(C)C2CCS(=O)(=O)C2)n1 (stereo not given)	none
CCOc1cc([N+](=O)[O-])cc2c1C(=O)Nc1ccccc1O2	LMP1 NFkB inh 69.1
Cc1ccc(C(=O)Nc2nc(-c3ccccn3)cs2)o1	none
O=C(CCN1C(=O)NC2(CCCC2)C1=O)Nc1ccc(Sc2ccc(Br)cc2)cc1	none (no result: TRPM1 prom inh)
Fc1cccc(/C=N/Nc2nncc3ccccc23)c1	none
COc1ccccc1NC(=O)c1c(Nc2ccccc2C)sc(C(=O)Nc2cccc(Cl)c2)c1N	LMP1 NFkB inh 43, TWEAK Fn14 block 86
COc1cc([C@@H]2c3cc4c(cc3[C@@H](O[C@@H]3O[C@@H]5CO[C@@H](C)O[C@H]5[C@H](O)[C@H]3O)[C@H]3COC(=O)[C@H]23)OCO4)cc(OC)c1O	LMP1 NFkB inh 70
O=C(CN1CCN(S(=O)(=O)c2ccc(Br)cc2)CC1)N/N=C/c1cc([N+](=O)[O-])ccc1Cl	none
NC(Cc1ccccc1)c1csc(Nc2nncc3ccccc23)n1 (stereo not given)	Peg3 promoter 96 (no result: LMP1 NFkB inh, TRPM1 prom inh)
CCOC(=O)C1(C)CCN1C(=O)c1ccccc1C(F)(F)F (stereo not given)	none (no result: LMP1 NFkB inh, TRPM1 prom inh)
COc1cccc(-c2cnc(C(O)c3ccccc3)[nH]2)c1 (stereo not given)	TROY NFkB inh 56.7, TWEAK Fn14 block 63.3 (no result: LMP1 NFkB inh, TRPM1 prom inh)
Cc1cc(SCc2ccc(Br)cc2)nc(=O)[nH]1	none
COc1cc(/C=C2\SC(=O)N(Cc3ccc(Cl)cc3)C2=O)cc([N+](=O)[O-])c1O	TROY NFkB inh 55.0, TWEAK Fn14 block 55.7
O=C(NC1CC1)c1ccc(-c2cnc3cccnn23)cc1	none (no result: LMP1 NFkB inh, TRPM1 prom inh)
COc1cccc(/C=C2\SC(=S)N(CCCC(=O)N3CCCCC3)C2=O)c1	Peg3 promoter 53, HIF-2a inh 67
CN1/C(=C\C(=O)CSc2nnc(N)s2)C(C)(C)c2ccccc21	none
CN(C)c1ccc(N=Nc2ccccc2Br)cc1	TWEAK Fn14 block 77
O=C(NCCC1=CCCCC1)c1ccc([N+](=O)[O-])cc1	none
COc1ccc(CN2C(=O)/C(=C/c3ccncc3)SC2=S)cc1	Peg3 promoter 67, HIF-2a inh 43
O=C(/C=C/c1ccccc1)Nc1ncn[nH]1	TWEAK Fn14 block 70
CC[n+]1c(C)sc2c(C)cc(C)cc21	none
O=C(OCc1ccc(COC(=O)c2ccc(O)cc2)cc1)c1ccc(O)cc1	TROY NFkB inh 60.7
Cc1ccc(-c2nc3ccccc3c(=O)o2)cc1	none
CCOC(=O)c1c(NC(=O)c2ccco2)sc2c1CCCCC2	none
O=C(Nc1ccc(S(=O)(=O)N2CCc3ccccc32)cc1)c1ccc2c(c1)OCO2	TWEAK Fn14 block 58.0
Cc1ccc(C)c(/C=N/Nc2nc3ccccc3c(=O)n2O)c1	none (no result: LMP1 NFkB inh, TRPM1 prom inh)
CCN1C(=O)c2cccc3c(S(=O)(=O)N(C(=O)c4ccncc4)c4ccc(OC)cc4)ccc1c23	none
CCc1cc(-c2[nH]ncc2-c2ccc(OC)cc2)c(O)cc1O	Peg3 promoter 55, TWEAK Fn14 block 64
O=C1C=CC(=O)N1c1ccc(OC(F)F)cc1	Peg3 promoter 104, HIF-2a inh 50
Cc1nn(C(C)C)c(C)c1CN1CCC(C(=O)Nc2cccc(-c3cccc(F)c3)c2)CC1	Peg3 promoter 89, TRPM1 prom inh 61
